Test results published in PubChem BioAssay (EPA / NIEHS).
“And” between values parts separate entries of the source, which are not always exact repeats. Equal values may be shown once. Inconclusive results are not listed. The source holds several records for some structures; these can differ, active in one and inactive in another. The source made the active and inactive calls. The calls were made as follows, unless noted: active = hit-call score of the fitted dose curve at least 0.9, where 1 is the maximum; inactive = score below 0.9.

Columns and labels:
[1] = CCTE_Shafer_MEA_acute_AB: CCTE's Alamar Blue Assay for Cytotoxicity in the Neural Acute Assay, Shafer Lab (AID 2284069; active = hit-call score of the fitted dose curve at least 0.9, where 1 is the maximum;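 also: active compounds lower the viability signal compared with DMSO wells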)
Summary of the method: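 Primary rat cortical neurons on MEA plates, exposed acutely after baseline recording on day 13 or 15 post-plating. Viability by CellTiter Blue resazurin reduction (1:6 reagent dilution), fluorescence 544/590 nm; loss of signal versus DMSO.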

[2] = CCTE_Shafer_MEA_acute_LDH: CCTE's Lactate Dehydrogenase Assay for Cytotoxicity in the Neural Acute Assay, Shafer Lab (AID 2284086; active = hit-call score of the fitted dose curve at least 0.9, where 1 is the maximum;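 also: active means LDH release rises above DMSO vehicle level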)
Summary of the method: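 LDH released during 40 min compound exposure of primary rat cortical cultures, quantified by absorbance at 490 nm in collected medium. Fitting direction positive versus DMSO vehicle.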

[3] = CCTE_Shafer_MEA_dev_per_burst_interspike_interval: CCTE's Neural Network Formation Assay for Burst Interspike Interval, Shafer Lab (AID 2284044);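 as to AC50: potency for a decrease of within-burst interspike interval below DMSO level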
Summary of the method: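 Readout is the average time between spikes inside single-electrode bursts, taken as a well mean across bursting electrodes. Cortical neurons from rat developed networks on MEA plates under continuous 12-day exposure; recordings on days 5, 7, 9 and 12 were integrated by trapezoidal AUC.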

[4] = CCTE_Shafer_MEA_dev_burst_duration_mean: CCTE's Neural Network Formation Assay for Mean Burst Duration, Shafer Lab (AID 2284045);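 as to AC50: curve fitted for loss meaning shorter burst duration than DMSO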
Summary of the method: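 Network-formation assay in primary rat cortical neurons; treatment spans twelve days of development. Mean burst duration per well is integrated by trapezoidal AUC and fitted in the loss-of-signal direction against DMSO baseline.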

[5] = CCTE_Shafer_MEA_dev_interburst_interval_mean: CCTE's Neural Network Formation Assay for Mean Interburst Interval, Shafer Lab (AID 2284046);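 also: well-mean interburst interval of bursting electrodes as AUC over four recording days; curve fitted for decrease in interburst interval relative to DMSO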
Summary of the method: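 Recordings on days 5, 7, 9 and 12 give well-mean interburst interval across actively bursting electrodes, summarized as area under the curve. Cultures: rat cortical neurons, continuous exposure from day 0, compound renewed at feeds; decrease analyzed versus DMSO.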

[6] = CCTE_Shafer_MEA_dev_inter_network_spike_interval_mean: CCTE's Neural Network Formation Assay for Mean Inter-network Spike Interval, Shafer Lab (AID 2284047);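 as to AC50: potency for a decrease in mean inter-network spike interval below DMSO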
Summary of the method: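 Primary rat cortical neurons on 16-electrode MEA wells, exposed from plating day 0 through DIV 12, compound renewed at DIV 5 and 9 media changes. Mean interval between network-spike peaks recorded DIV 5, 7, 9, 12; collapsed as trapezoidal AUC, fitted downward versus DMSO.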

[7] = CCTE_Shafer_MEA_dev_network_spike_number: CCTE's Neural Network Formation Assay for Number of Network Spikes, Shafer Lab (AID 2284048);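 as to AC50: fit as a loss of signal meaning fewer network spikes than DMSO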
Summary of the method: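 Extracellular recordings from 16-electrode wells track network formation in rat cortical cultures under continuous treatment from plating. The endpoint is network spike number, expressed as AUC across DIV 5–12 relative to DMSO vehicle.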

[8] = CCTE_Shafer_MEA_dev_spike_duration_mean: CCTE's Neural Network Formation Assay for Mean Spike Duration, Shafer Lab (AID 2284051);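 also: mean network spike duration pooled as area under curve over DIV 5 to 12 recordings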;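 as to AC50: potency for a decrease in mean network spike duration versus DMSO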
Summary of the method: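 Primary rat cortical neurons on 16-electrode MEA wells (PEI-coated, laminin in plating drop), exposed from plating through DIV 12 with compound renewed at DIV 5 and 9. Mean network-spike duration recorded DIV 5, 7, 9, 12; trapezoidal AUC across days, DMSO baseline.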

[9] = CCTE_Shafer_MEA_dev_network_spike_duration_std: CCTE's Neural Network Formation Assay for Standard Deviation of Network Spike Duration, Shafer Lab (AID 2284052);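 also: area under curve of spike duration SD across recording days 5 to 12; hits are decreases in network spike duration SD versus DMSO vehicle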
Summary of the method: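 Primary rat cortical neurons on PEI-coated 16-electrode MEA wells, exposed from plating day 0 through day 12 with compound renewed at DIV 5 and 9. Network spike duration SD recorded on days 5, 7, 9, 12, collapsed as trapezoidal AUC; loss-of-signal fit versus DMSO.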

[10] = CCTE_Shafer_MEA_dev_per_network_spike_spike_number_mean: CCTE's Neural Network Formation Assay for Mean Number of Spikes in a Network Spike, Shafer Lab (AID 2284053)
Summary of the method: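 Primary rat cortical neurons on 48-well, 16-electrode MEA plates were exposed from plating to DIV 12, with dosing renewed on DIV 5 and 9. Spikes per network spike (0.05 s peak window) were recorded on DIV 5, 7, 9 and 12 and collapsed as trapezoidal AUC versus DMSO.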

[11] = CCTE_Shafer_MEA_dev_per_network_spike_spike_percent: CCTE's Neural Network Formation Assay for Percent of Spikes in a Network Spike, Shafer Lab (AID 2284054)
Summary of the method: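 Developing networks of rat cortical neurons are dosed at day 0 and recorded extracellularly four times up to day 12. The endpoint is the area under the curve of percent spikes in network spikes, fitted in the negative direction relative to DMSO.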

[12] = CCTE_Shafer_MEA_dev_LDH: CCTE's Lactate Dehydrogenase Assay for Cytotoxicity in the Neural Network Formation Assay, Shafer Lab (AID 2284068; active = hit-call score of the fitted dose curve at least 0.9, where 1 is the maximum;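 also: exposure for twelve days from plating with re-dosing on DIV 5 and 9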)
Summary of the method: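 Primary rat cortical neurons were plated on PEI/laminin MEA plates and exposed from day 0 for twelve days, with compound renewed at DIV 5 and 9. Cytotoxicity was determined by spectrophotometric LDH assay relative to DMSO.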

[13] = CCTE_Shafer_MEA_dev_AB: CCTE's Alamar Blue Assay for Cytotoxicity in the Neural Network Formation Assay, Shafer Lab (AID 2284083; active = hit-call score of the fitted dose curve at least 0.9, where 1 is the maximum;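 also: twelve days of exposure from plating with re-dosing on DIV 5 and 9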)
Summary of the method: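 Primary rat cortical neurons on PEI-coated 48-well MEA plates, 1.5 x 10^5 cells/well in laminin drop; compound exposure from day 0 of plating for twelve days, renewed at medium changes on DIV 5 and 9. Viability read as resazurin reduction by fluorescence, relative to DMSO.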

[14] = CCTE_Shafer_MEA_dev_mutual_information_norm: CCTE's Neural Network Formation Assay for Mutual Information Normalization, Shafer Lab (AID 2284091);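 as to AC50: mutual information between electrodes summarised as area under curve across four recording days; potency is for a decrease in mutual information relative to DMSO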
Summary of the method: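 Exposure of primary rat cortical neurons began at plating and ran to DIV 12, with full media and treatment renewal after DIV 5 and 9 recordings. Mutual information AUC (DIV 5–12) was analysed for loss versus DMSO.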

[15] = CCTE_Shafer_MEA_dev_correlation_coefficient_mean: CCTE's Neural Network Formation Assay for Mean Correlation Coefficient, Shafer Lab (AID 2284093);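 as to AC50: well mean pairwise spike train correlation integrated as AUC over recording days 5 to 12; potency fitted for loss of correlation relative to DMSO vehicle wells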
Summary of the method: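 Spontaneous activity recorded on days 5, 7, 9 and 12 post-plating; pairwise spike correlations are averaged across active electrodes and collapsed to an area-under-curve. Rat cortical cultures are dosed from plating through 12 days, with compound renewed at media changes.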

[16] = CCTE_Shafer_MEA_dev_network_spike_peak: CCTE's Neural Network Formation Assay for Mean Number of Electrodes in Network Spike, Shafer Lab (AID 2284049);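 as to AC50: fitted for loss of signal meaning fewer electrodes in network spikes than DMSO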
Summary of the method: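 Continuous 12-day exposure of rat cortical cultures, starting at plating, on MEA plates. Endpoint: electrodes participating in network-spike peaks, AUC across DIV 5–12, DMSO as negative control.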

DIO2 (gene 1734) = test: CCTE_GLTED_hDIO2: CCTE's human Deiodinase 2 (DIO2) Inhibition Assay, Great Lakes Toxicology and Ecology Division (GLTED) Lab (AID 2284050; active = hit-call score of the fitted dose curve at least 0.9, where 1 is the maximum)
Summary of the method: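 Iodide released by human deiodinase 2 over 3 h with test chemical, measured spectrophotometrically via Sandell-Kolthoff cerium/arsenic reaction. Run n=3; inhibition referenced to DMSO.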

DIO3 (gene 1735) = test: CCTE_GLTED_hDIO3: CCTE's human Deiodinase 3 (DIO3) Inhibition Assay, Great Lakes Toxicology and Ecology Division (GLTED) Lab (AID 2284055; active = hit-call score of the fitted dose curve at least 0.9, where 1 is the maximum;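 also: potency is for inhibition seen as loss of released iodide signal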)
Summary of the method: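 Inhibition is read as reduced iodide release, measured spectrophotometrically by the Sandell-Kolthoff cerium/arsenic reaction. Adenovirus-expressed human DIO3 enzyme is exposed to chemical for 3 h, n=3 plates. Iodinated chemicals, nitrite, iron or thiocyanate may interfere.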

Measured: AC50

O=C(O)c1nc(Cl)ccc1Cl
inactive: [1] | [2]

CC(C)Oc1cc(-n2nc(C(C)(C)C)oc2=O)c(Cl)cc1Cl
inactive: [1] | [2]

Cc1c(F)c(F)c(COC(=O)C2C(/C=C(\Cl)C(F)(F)F)C2(C)C)c(F)c1F (centres undefined)
inactive: [3] | [4] | [5] | [6] | [1]
active: [7] 311 nM | [8] 2.15 µM | [9] 893 nM | [10] 1.98 µM | [11] 1.45 µM | [12] 18 µM | [13] 17.4 µM | [14] 302 nM | [15] 610 nM

CC(Oc1ccc(Cl)cc1Cl)C(=O)O (centres undefined)
inactive: [1] | [2]

N#Cc1nn(-c2c(Cl)cc(C(F)(F)F)cc2Cl)c(N)c1S(=O)C(F)(F)F (centres undefined)
active: DIO2 (gene 1734) 29.6 µM | [11] 4.41 µM | DIO3 (gene 1735) 1.13 µM | [12] 23.8 µM
inactive: all other assays above

Fc1ccc(Oc2ccnc3cc(Cl)cc(Cl)c23)cc1
inactive: [1] | [2]
active: DIO2 (gene 1734) 10.1 µM | DIO3 (gene 1735) 0.965 µM

CON(C)C(=O)Nc1ccc(Cl)c(Cl)c1
inactive: [1]

C=CCC1=C(C)C(OC(=O)C2C(C=C(C)C)C2(C)C)CC1=O (centres undefined)
active: [7] 1150 nM | [16] 2.93 µM and 14.8 µM | DIO2 (gene 1734) 44.9 µM | [10] 24.5 µM | [11] 4.76 µM | DIO3 (gene 1735) 40.9 µM | [12] 23.6 µM | [13] 22.8 µM | [14] 917 nM | [15] 4100 nM
inactive: [3] | [4] | [5] | [6] | [7] | [8] | [9] | [10] | [11] | [1] | [13] | [2] | [14] | [15]

C=CCC1=C(C)[C@@H](OC(=O)[C@@H]2[C@@H](C=C(C)C)C2(C)C)CC1=O
active: [16] 10 µM | [13] 1.98 µM | [14] 2610 nM
not listed: [8] | [12] | [15] | DIO2 (gene 1734) | DIO3 (gene 1735)
inactive: all other assays above

CC(C)(C)c1ccc(CSc2cnn(C(C)(C)C)c(=O)c2Cl)cc1
active: [3] 4.98 nM | [4] 1.67 nM | [5] 3 nM | [6] 2.8 nM | [7] 2.16 nM | [16] 0.0022 µM | [8] 0.00163 µM | [9] 0.239 nM | [10] 0.00169 µM | [11] 0.00179 µM | [12] 0.00284 µM | [13] 0.0115 µM | [14] 1.53 nM | [15] 1.77 nM
inactive: [2]

CCCCOC(=O)c1ccccc1C(=O)OCCCC
active: [16] 74.9 µM | [8] 50 µM | [10] 72.1 µM | [12] 50 µM
not listed: [1] | [2] | DIO2 (gene 1734) | DIO3 (gene 1735)
inactive: all other assays above
